# From PubChem BioAssay
# Activity calls are given as the source filed them.
# Experiments:
# Albumin (Bos taurus) = Albumin (Bos taurus) (UniProt P02769); assay: compounds binding labelled BSA control protein – biochemical, small-molecule microarray, Alexa647 label, 635/667 nm fluorescence, artefact control for SMM control protein annotation, profiling panel (AID 1118); conditions: BSA-A647 binding, fluorescence 635 nm, higher = more signal;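 further: score merges 667 nm emission intensity and signal-to-noise per printed compound spot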
# Sequence of Albumin (Bos taurus) (P02769 whole entry, looked up): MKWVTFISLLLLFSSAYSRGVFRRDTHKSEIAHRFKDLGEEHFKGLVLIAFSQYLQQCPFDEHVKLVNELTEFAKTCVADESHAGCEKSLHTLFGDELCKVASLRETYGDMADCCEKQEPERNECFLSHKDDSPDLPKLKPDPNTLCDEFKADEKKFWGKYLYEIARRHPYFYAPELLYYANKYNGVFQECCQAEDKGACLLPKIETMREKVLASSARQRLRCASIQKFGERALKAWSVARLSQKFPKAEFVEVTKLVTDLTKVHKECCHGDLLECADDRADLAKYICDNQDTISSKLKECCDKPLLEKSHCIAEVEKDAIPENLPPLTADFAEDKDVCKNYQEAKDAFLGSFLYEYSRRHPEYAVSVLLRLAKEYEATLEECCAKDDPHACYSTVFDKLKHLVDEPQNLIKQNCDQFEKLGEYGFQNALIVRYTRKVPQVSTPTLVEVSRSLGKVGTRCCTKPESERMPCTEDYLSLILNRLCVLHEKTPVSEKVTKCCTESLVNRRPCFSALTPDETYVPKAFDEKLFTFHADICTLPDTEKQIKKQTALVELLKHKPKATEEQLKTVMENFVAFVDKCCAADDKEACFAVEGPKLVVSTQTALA
# [1] = probe aXIP binding to arrayed compounds – biochemical, NeuroSMM set, 635/667 nm fluorescence, primary screen (AID 1119); conditions: small-molecule microarray, higher = more signal, called active from +8 up or from −8 down;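 further: probe is the protein aXip251-270 applied at 1 µg/mL to compound-printed slides; binding of probe to printed compounds measured as 667 nm fluorescence plus signal to noise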
# [2] = probe aNOTCH3 binding on compound microarray – biochemical, small-molecule microarray, 635/667 nm fluorescence, primary screen (AID 1120); conditions: higher = more signal;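 further: probe is a biotin-tagged antibody raised against NOTCH3 rather than NOTCH3 protein; score merges spot fluorescence near 667 nm with spot signal to noise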
# [3] = probe aNOTCH2 binding on compound microarray – biochemical, small-molecule microarray, 635/667 nm fluorescence, primary screen (AID 1121); conditions: higher = more signal;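 further: score merges feature fluorescence read at 667 nm with its signal to noise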
# [4] = biological target: Carbonic anhydrase 2 (Homo sapiens) (UniProt P00918); assay: compounds binding carbonic anhydrase 2 – biochemical, small-molecule microarray, Alexa647-labelled CAII, profiling panel (AID 1122); conditions: CAII-A647 binding fluorescence, higher = more signal
# [5] = COS7 lysate on small-molecule microarray, probe aHis, 635 nm (AID 1123); conditions: COS7 cell lysate, fluorescence, higher = more signal;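 further: z-score combines 667nm fluorescence intensity with signal-to-noise per printed compound spot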
# [6] = probe aLAP1 signal on lysate-treated microarray – cell lysate, small-molecule microarray, COS7 lysate, primary screen (AID 1124); conditions: probe aLAP1, fluorescence, higher = more signal;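 further: lysate comes from COS7 cells expressing LAP1 and is applied at 0.3 µg/mL; score merges spot fluorescence near 667 nm with signal-to-noise over triplicate slides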
# Sam68 (KHDRBS1) = assay: compounds binding KHDRBS1 protein – biochemical, small-molecule microarray, 635 nm fluorescence, primary screen (AID 1125); conditions: higher = more signal;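 further: score merges 667 nm channel intensity with signal to noise over triplicate slides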
# [7] = system: Chordin-like protein 2 (CHRDL2); assay: compounds binding chordin-like 2 – biochemical, small-molecule microarray, 635 nm fluorescence, primary screen (AID 1126); conditions: fluorescence 635 nm, higher = more signal;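 further: printed compound slides probed with Chrdl2 protein at 4 µg/mL for 1 h at 4 C; score merges 667 nm emission intensity with signal to noise over three replicate slides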
# [8] = biological target: Concanavalin-A (Canavalia ensiformis) (UniProt P02866); assay: compounds binding concanavalin A lectin – biochemical, small-molecule microarray, Alexa647 label, 635 nm, artefact control for SMM control protein annotation, primary screen (AID 1127); conditions: ConA-A647 binding fluorescence, higher = more signal;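 further: z combines 667 nm emission intensity with signal-to-noise across three replicate slides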
# Sequence of Concanavalin-A (Canavalia ensiformis) (P02866 whole entry, looked up): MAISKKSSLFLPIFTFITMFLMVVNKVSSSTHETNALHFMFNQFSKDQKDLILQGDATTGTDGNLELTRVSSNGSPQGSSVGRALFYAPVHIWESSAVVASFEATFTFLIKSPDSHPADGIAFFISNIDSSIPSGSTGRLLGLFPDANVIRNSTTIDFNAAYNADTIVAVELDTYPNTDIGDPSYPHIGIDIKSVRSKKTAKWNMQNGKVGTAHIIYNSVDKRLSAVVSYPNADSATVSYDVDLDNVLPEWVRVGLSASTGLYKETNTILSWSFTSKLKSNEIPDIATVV
Structure (SMILES),composite z-score (Albumin (Bos taurus)),composite Z-score [1],composite z-score [2],composite z-score [3],composite z-score [4],composite z-score [5],composite z-score [6],composite z-score (Sam68 (KHDRBS1)),composite z-score [7],composite z-score [8]
Cc1ccc(S[C@]2(C(=O)NCC(C)C)CC(=O)N(C3Cc4ccccc4C3)[C@@H]2c2ccc(CO)cc2I)cc1,-0.615,-0.211 (inactive),-0.323,-0.188,0.398,0.554,-0.221,-0.383,-1.65,-0.762
O=C(NCC(O)CO)[C@@]1(CCS(=O)(=O)c2ccccc2)COC(c2ccc(OCCCO)cc2)=N1 (stereo not given in full),0.927,0.538 (inactive),0.241,0.0342,0.863,3.35,-0.0542,0.679,-0.734,0.572
COC(=O)[C@@]1(Cc2ccc(OC)cc2)[C@H]2c3cc(C(=O)N4CCCC4)n(Cc4cc(C)n(C)n4)c3C[C@H]2CN1C(=O)c1ccccc1,1.09,5.19 (inactive),0.313,0.446,0.962,3.19,0.637,1.32,-1.19,0.485
COC(=O)[C@@]1(Cc2ccc(F)cc2)[C@H]2c3cc(C(=O)N(C)C)n(Cc4c(CO)[nH]cc(C)c4=O)c3C[C@H]2CN1C(=O)c1ccccc1,0.569,0.266 (inactive),0.26,0.224,0.866,0.816,1.41,-0.279,0.146,-0.189
Cc1ccc(C(C)CC(O)C2C=CC3C(=O)N(c4ccccc4)C(=O)C3N2Nc2ccc(C#N)cc2)o1 (stereo not given),1,-0.102 (inactive),0.0744,0.115,0.707,3.21,0.825,1.29,-0.387,1.16
[N-]=[N+]=Nc1ccccc1C[C@]1(C(=O)O)N=C(c2ccc(OCCCO)cc2)O[C@H]1c1ccccc1,0.784,0.0778 (inactive),-0.0316,-0.121,0.601,2.58,0.266,0.822,-1.09,0.552
COc1cc(NN2C(C(O)c3cc(OC)c(OC)c(OC)c3)C=CC3C(=O)N(c4ccccc4)C(=O)C32)cc(OC)c1OC (stereo not given),1.06,0.573 (inactive),0.612,0.044,0.722,2.19,0.289,1.32,0.476,1.2
CCCNC(=O)[C@@]1(C)c2ccccc2C(=O)N(Cc2ccccc2)[C@H]1c1ccc(CO)cc1,0.0799,2.55 (inactive),-0.128,0.0313,0.71,2.68,0.931,0.526,-1.13,0.657
COCCCNC(=O)[C@@]1(Sc2ccc(C)cc2)CC(=O)N(Cc2ccccc2Cl)[C@@H]1c1ccc(CO)cc1I,0.7,-0.0202 (inactive),-0.145,-0.178,0.809,0.658,-0.47,-1.22,-1.05,-0.556
CN(C)C(=O)[C@@]1(Cc2ccccc2N=[N+]=[N-])N=C(c2ccc(OCCCO)cc2)O[C@H]1c1ccccc1,0.897,2.37 (inactive),0.484,0.369,0.681,2.76,1.13,1.31,-0.699,1.18
COc1cc(NN2C(C(O)c3ccccc3)C=CC3C(=O)N(C)C(=O)C32)cc(OC)c1OC (stereo not given),0.566,1.13 (inactive),0.12,-0.0817,0.781,1.73,0.481,1.3,-0.179,0.659
CCN(CC)c1ccc(N2CC=CC34O[C@@H]5/C=C\CCC(C)OC(=O)C5[C@H]3C(=O)N(C(C)CO)[C@@H]4C2=O)cc1 (stereo not given in full),-0.739,0.451 (inactive),-0.24,-0.148,0.42,-0.175,-0.165,-0.0199,0.142,-1.09
COC(=O)C(CC#Cc1ccc2c(c1)[C@]1(C(=O)N2)[C@H](c2ccc(OCCO)cc2)N2[C@H](c3ccccc3)[C@H](c3ccccc3)OC(=O)[C@H]2[C@@H]1C(=O)N1CCN(c2ncccn2)CC1)C(=O)OC,0.621,0.434 (inactive),0.176,0.0296,0.62,1.71,0.832,1.3,0.441,1.16
O=C1c2ccccc2[C@](Cc2ccccc2I)(C(=O)NC2CC2)[C@H](c2ccc(CO)cc2)N1Cc1ccccc1C(F)(F)F,0.502,0.0029 (inactive),0.134,-0.0986,0.66,1.88,0.43,0.456,-0.941,0.847
CC(C)N1CC=CC23O[C@@H]4/C=C\CCCOC(=O)C4[C@H]2C(=O)N(CCCCCCO)[C@@H]3C1=O (stereo not given in full),-0.616,0.379 (inactive),-0.277,-0.0895,0.938,1.28,1.14,0.223,-1.26,-1.02
O=C1C[C@@](C(=O)NCc2ccccc2)(c2ccc([N+](=O)[O-])cc2)[C@@H](c2ccc(CO)cc2I)N1CC12CC3CC(CC(C3)C1)C2,0.59,-0.0102 (inactive),-0.223,-0.14,0.721,2.25,0.0884,1.21,0.542,0.999
NC(=O)N1C(=O)C2C(C1=O)C1C=C(CCCO)C2C(C2CC2)N1Cc1cccc(OC(F)(F)F)c1 (stereo not given),0.858,0.547 (inactive),-0.349,-0.179,0.653,0.518,-0.0171,0.588,-0.489,0.221
Cc1ccc(S[C@]2(C(=O)NC(C)C)CC(=O)N(C(C)C)[C@@H]2c2ccc(CO)cc2I)cc1,0.41,-0.283 (inactive),-0.0647,-0.0686,0.326,1.32,0.366,1.12,-0.598,-0.0097
COc1ccc(C(O)C2C=CC3C(=O)N(c4ccccc4)C(=O)C3N2Nc2ccc(C(C)C)cc2)c2ccccc12 (stereo not given),0.916,0.0396 (inactive),0.378,0.186,0.725,2.84,0.284,1.31,-0.118,1.12
O=C1OCCC=C[C@H]2OC34C=CCN(c5ccc(Cl)cc5)C(=O)[C@H]3N(CCCCCCO)C(=O)[C@@H]4C12 (stereo not given in full),-0.418,0.318 (inactive),-0.122,-0.218,0.802,-0.328,-0.256,-0.156,-1.16,-0.941
COc1cc(CO)cc(I)c1O[C@H]1C=C(C(=O)NCCO)C[C@@H](NCC2CCCCC2)[C@@H]1O,0.0439,-0.442 (inactive),0.107,-0.104,0.681,1.14,-0.102,0.408,0.168,0.324
Cc1ccc(N2C(=O)c3ccccc3[C@](C)(C(=O)NCc3ccccc3)[C@@H]2c2ccc(CO)cc2)nc1,-0.377,-0.446 (inactive),0.0311,0.0611,0.764,0.688,0.656,-0.316,0.408,0.0943
CCOC(=O)C[C@H]1[C@H](OC(=O)c2cc3ccccc3oc2=O)[C@@H](NC(=O)c2ccc3ccccc3c2)c2cc(OCCCO)ccc2N1C(=O)Cc1ccc(OC)cc1,0.684,-0.0384 (inactive),-0.0377,-0.0131,0.265,1.69,0.241,0.692,0.453,0.69
CCc1cccc(NC(=O)O[C@H]2[C@H](OC(=O)Nc3ccccc3)[C@H](OC(=O)Nc3ccccc3)[C@@H](OC)O[C@@H]2CO)c1,0.902,1.21 (inactive),0.211,-0.0481,0.663,2.57,0.814,1.29,-0.539,1
CN(C)C(=O)[C@@]1(CCC(=O)OC(C)(C)C)N=C(c2ccc(OCCCO)cc2)O[C@H]1c1ccccc1CN=[N+]=[N-],1,-0.181 (inactive),-0.0111,-0.0206,0.825,3.22,0.626,1.29,-0.409,0.613
CC(=O)n1cc(C(O)C2C=CC3C(=O)N(c4ccccc4)C(=O)C3N2Nc2ccc(C(C)C)cc2)c2ccccc21 (stereo not given),1.02,1.19 (inactive),0.328,0.08,0.433,2.87,0.503,1.29,0.0259,0.764
NC(=O)NCC#Cc1ccc2c(c1)[C@]1(C(=O)N2)[C@H](C(=O)N2CCN(c3ncccn3)CC2)[C@H]2C(=O)O[C@H](c3ccccc3)[C@H](c3ccccc3)N2[C@@H]1c1ccc(OCCO)cc1,0.003,0.17 (inactive),0.127,-0.084,0.236,0.944,0.241,0.982,0.106,0.972
O=C(N1CCOCC1)[C@@]1(CCS(=O)(=O)c2ccccc2)N=C(c2ccc(OCCCO)cc2)O[C@H]1c1ccccc1,1.06,0.55 (inactive),0.211,0.0228,0.853,3.1,-0.152,1.31,-0.56,1.2
